Test results published in PubChem BioAssay (NCI).
About 83,000 compounds went through this panel and 20% of them were active in at least one assay; those are over-represented in the sample as a whole.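 Single-dose data. Exposure time 48 hours. Values below 10 considered active.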 Values without a mark were called inactive. The source made the active and inactive calls.

tested on: PC-3 prostate; experiment: NCI-60 one-dose screen, 48 h (100 = growth as untreated, 0 = no growth, -100 = all killed); settings: 10 µM unless noted
Experimental: Growth inhibition of the PC-3 human tumor cell line is measured as a screen for anti-cancer activity. Cells are grown in 96 well plates and exposed to the test compound for 48 hours. Compounds are tested at a single concentration, which is 10^-5 M for most compounds. The reported endpoint is percent growth (GI% or GIPRCNT), where numbers from 0 - 100% represent growth inhibition, and numbers from -100% - 0 represent cell death. For example, a value of 40 represents 60% growth inhibition. A value of 0 means no net growth occurred over the course of the experiment. A value of -40 indicates 40% of cells at the beginning of the experiment died by the end of the experiment. A value of -100 means all cells are dead at the end of the experiment.
NCI-60 Human Tumor Cell Lines Screen was performed using the standard one-dose NCI protocol, which is described in more detail at https://dtp.cancer.gov/discovery_development/nci-60/default.htm.
Compounds with GIPRCNT values below 10 were considered active. Activity score was based on GIPRCNT using the following formula: […]
Score is 0 for GIPRCNT values of 100 or above, 50 for GIPRCNT values of 0, and 100 for GIPRCNT values of -100.

SMILES	growth
CCCCCCCCCCCCOC(=N)N(C)C	91.4%
CC(C)(C)C(=O)CCCCCCCC/C=C/CCCC(O)c1ccco1 (stereo not given)	102%
CCCCCCC(C(=O)OCC)(C(=O)OCC)C1CCCCCC1	102%
COc1ccc(-c2cc(C#N)c(NNC(C)=O)[nH]2)cc1	115%
CCN(CC)CCCNc1c2ccc(Cl)cc2nc2ccc(OC)cc12	-34.6% (active)
CCOC(=O)NC1=NCC(C)(C)S1	93.6%
CCOC(=O)c1cc(-c2ccc(OC)cc2)[nH]c1NNC(=O)CCOC	93.2%
Cc1ccc2c(c1)C(=O)CCS2	101%
COc1ccc(-c2nc(Nc3nc4ccccc4[nH]3)nc(N)c2C#N)cc1	88.1%
O=C1Nc2c(c(=O)n(-c3ccccc3)c3ccccc23)C(c2ccc(Cl)cc2)N1 (stereo not given)	105%
COC(=O)/C=C1/CCCCC1(C)C(=O)OC (stereo not given)	102%
Cc1nc2ccccc2c(=O)n1-c1cccc(OCc2cn(-c3cccc(O)c3)nn2)c1	87.6%
CCCCCCCCCCCC(=O)OC(C)C(=O)Nc1ccccc1 (stereo not given)	90.3%
Cn1cnc2nc[nH]c2c1=S	86.4%
O=C(NCCCl)Nc1nccnc1OCc1ccc(F)cc1	96.5%
CNc1nc2ncn(C)c2c(=O)[nH]1	100%
COc1ccccc1Nc1nnc(COc2ccc(CNC(=O)CCCC/C=C/C(C)C)cc2OC)o1	84.4%
CC[n+]1c(C)ccc2cc(C)ccc21	104%
COc1ccc(-c2cn3ccnc3c(-c3ccc4ncn(C5CCCCC5)c4c3)n2)cc1	4.78% (active)
CC1=C[C@@H]2c3c(c(O)c(O)c4oc5cc(O)cc(O)c5c(=O)c34)[C@@H](c3cc(O)c(O)c4oc5cc(O)cc(O)c5c(=O)c34)[C@@H]2C(C)(C)C1	2.82% (active)

SMILES	growth
COc1ccc(/C=C(/C(=O)N2CCCCC2)c2cc(OC)c(OC)c(OC)c2)cc1	12.4%
CCOC(=O)C1C(=O)C(=O)N(C(C)C)C1C(=O)OCC (stereo not given)	97.8%
COc1ccc(Oc2[nH]n(C3=Nc4ccccc4Sc4ccccc43)c(=O)c2C#N)cc1	82.8%
O=C(/C=C\c1ccc(NCc2ccc(C(=O)O)cc2)cc1)CCl	96.2%
COc1cc(OC)c(NC(=O)n2ncc3cc(Nc4ncnc5ccccc45)ccc32)cc1Cl	97.5%
COc1cc(NC(C)CCCN)c2nccc(C)c2c1OC (stereo not given)	72.3%
CCCCCN1CCN(C(CC(=O)c2ccccc2)C(=O)c2ccccc2)CC1 (stereo not given)	92.6%
O=C(NCCNCCO)c1cc([N+](=O)[O-])cc([N+](=O)[O-])c1O	99.7%
N=C(N)N=Nc1ccc(NN=C(N)N)cc1	45.9%
CC(=O)N1N=C(c2ccc(Cl)cc2)CC1c1cn(-c2ccccc2)nc1-c1ccc([N+](=O)[O-])cc1 (stereo not given)	108%
Cc1ccc(S(=O)(=O)Nc2cccc(Cn3c(=O)[nH]c4ccc(Oc5ncccn5)cc4c3=O)c2)cc1	52%
CCCC(=O)Nc1ccccc1C(=O)O	103%
CC(=O)CCS(=O)c1ccccc1 (stereo not given)	94.6%
Cc1ccc(C(=O)NN)cc1	109%
c1ccc2[nH]c(-c3ccc(OCCCCCOc4ccc(-c5nc6ccccc6[nH]5)cc4)cc3)nc2c1	-70% (active)
CCOC(=O)c1c2c(cn1Cc1ccccc1)-c1oncc1CC2	97.3%
O=C(c1ccccc1)c1ccccc1-c1ccccc1	41.4%
COc1cccc(CNC(=O)c2cccc(C3CC(=O)c4c(cc(OC)c(OC)c4OC)O3)c2)c1 (stereo not given)	20.8%
Nc1nc2c(c3cnccc13)C(c1cccc(Cl)c1)Cc1cnccc1-2 (stereo not given)	12.8%
CCCCCCCCCCCCCCCCCC(=O)Nc1ccc(O)cc1	66.6%
